{"source": "PubChem BioAssay AID651657", "about": "(Broad Institute, 2012)", "note": "Results with a measured potency or affinity are listed apart. Active and inactive are the calls of the source.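 How the source made its calls: active means signal falls, with fitted half-maximal concentration at most twice the top valid dose tested; inconclusive means flat curve with partial signal loss, or poor curve fit; inactive means the rest, including signal rising instead.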", "data": [{"target": "DNA repair and recombination protein RAD54-like (Homo sapiens) (UniProt Q92698)", "sequence (Q92698 whole entry, looked up)": "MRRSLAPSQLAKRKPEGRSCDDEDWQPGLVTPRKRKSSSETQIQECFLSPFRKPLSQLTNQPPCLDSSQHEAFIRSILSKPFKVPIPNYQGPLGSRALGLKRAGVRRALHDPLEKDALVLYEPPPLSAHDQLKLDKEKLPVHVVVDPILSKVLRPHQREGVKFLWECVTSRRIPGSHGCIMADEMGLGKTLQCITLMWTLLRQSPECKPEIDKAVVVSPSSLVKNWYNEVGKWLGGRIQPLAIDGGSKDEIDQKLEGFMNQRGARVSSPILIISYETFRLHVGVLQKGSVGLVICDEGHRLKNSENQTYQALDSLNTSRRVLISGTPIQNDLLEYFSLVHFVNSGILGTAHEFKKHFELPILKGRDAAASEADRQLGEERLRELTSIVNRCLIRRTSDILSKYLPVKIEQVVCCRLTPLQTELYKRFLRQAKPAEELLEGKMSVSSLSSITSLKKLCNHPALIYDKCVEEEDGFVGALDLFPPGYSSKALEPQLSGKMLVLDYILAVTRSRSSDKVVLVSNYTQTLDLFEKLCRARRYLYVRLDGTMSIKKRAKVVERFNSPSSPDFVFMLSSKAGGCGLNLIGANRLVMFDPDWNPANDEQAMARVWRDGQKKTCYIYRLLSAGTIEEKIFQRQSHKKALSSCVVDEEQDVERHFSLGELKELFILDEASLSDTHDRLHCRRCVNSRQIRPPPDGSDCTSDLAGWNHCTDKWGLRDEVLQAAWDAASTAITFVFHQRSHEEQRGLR", "test": "inhibitors of human RAD54 branch migration, confirmation, biochemical, fluorescence, cherry-picked samples, dose series (AID 651657)", "conditions": "FAM/BHQ fluorescence, 60 min; series mostly up to 50 µM", "values": [{"smiles": "O=S(=O)(c1ccc(-c2nnc(SCc3ccccc3)o2)cc1)N1CCCC1", "outcome": "inactive"}, {"smiles": "Cc1ccc(C)c(N2CCN(C(=S)Nc3ccc4nc(N5CCN(C)CC5)cc(C)c4c3)CC2)c1", "outcome": "inactive"}, {"smiles": "C(=C/c1nccc2c1[nH]c1ccccc12)/c1ccc2c(c1)OCO2", "outcome": "inactive"}, {"smiles": "Cc1ccnc(Nc2nc(-c3sc(C)nc3C)cs2)c1", "outcome": "inactive"}, {"smiles": "O=C(Nc1ccc2c(c1)OCO2)c1cc(-c2ccncc2)nc2ccccc12", "outcome": "inactive"}, {"smiles": "CC1CCCCC1NC(=O)C1Cc2ccccc2CN1S(C)(=O)=O", "note": "(stereo not drawn)", "outcome": "inactive"}, {"smiles": "COCCCNCCC(CCC(C)C)c1ccc2c(c1)OCO2", "note": "(stereo not drawn)", "outcome": "inactive"}, {"smiles": "COc1ccccc1NC(=O)CNC(=O)c1ccccc1", "outcome": "inactive"}, {"smiles": "COC(=O)Nc1nnc(COc2ccccc2)s1", "outcome": "inactive"}, {"smiles": "CN1CCN(CC(=O)Nc2nc(-c3c[nH]c4ccccc34)cs2)CC1", "outcome": "inactive"}, {"smiles": "CCCC(c1nnnn1Cc1ccc(OC)cc1)N1CCN(c2ccccc2)CC1", "note": "(stereo not drawn)", "outcome": "inactive"}, {"smiles": "CCN1CCN(c2cc(C)c3cc(NC(=S)N4CCCC(C)C4)ccc3n2)CC1", "note": "(stereo not drawn)", "outcome": "inactive"}, {"smiles": "NC(=O)C1CCN(c2nc(-c3cccnc3)cs2)CC1", "outcome": "inactive"}, {"smiles": "COc1cc(NC(=O)c2cccnc2Sc2ccc(C)c(C)c2)cc(OC)c1OC", "outcome": "inactive"}, {"smiles": "O=C(NN1CCOCC1)c1cc(-c2ccc(Cl)c(Cl)c2)nc2ccccc12", "outcome": "inactive"}, {"smiles": "CCOC(=O)C1C(=O)NC(N2CCN(c3ccccc3)CC2)=NC1c1ccco1", "note": "(stereo not drawn)", "outcome": "inactive"}, {"smiles": "Cc1ccc(S(=O)(=O)NCCCNS(=O)(=O)c2ccccc2[N+](=O)[O-])cc1", "outcome": "inactive"}, {"smiles": "CCOC(=O)c1[nH]c2cc3c(cc2c1CCCN1C(=O)c2ccccc2C1=O)OCCO3", "outcome": "inactive"}, {"smiles": "c1ccc(-c2nnc(SCc3nc4ccccc4[nH]3)o2)cc1", "outcome": "inactive"}, {"smiles": "COc1ccc(N2C(=O)CSC23CCCCC3)cc1", "outcome": "inactive"}, {"smiles": "Cc1ccc(S(=O)(=O)CCSc2ccc(C(F)(F)F)cn2)cc1", "outcome": "inactive"}, {"smiles": "COc1ccccc1NC(=O)Cn1nnc2sc3c(c2c1=O)CC(C)(C)OC3", "outcome": "inactive"}, {"smiles": "COC(=O)C1=C(C)Nc2nc3ccccc3n2C1c1ccccc1F", "note": "(stereo not drawn)", "outcome": "inactive"}]}]}
